Among the data in the supplement of paper PMC8007513 are growth yield values, retold here.

For this experiment, the system named is Trichoderma virens ATCC 9645. Description: growth yield (OD600) with compound + IPBC relative to untreated control; higher = less growth inhibition. Conditions: compound concentration: 100 uM, IPBC concentration: 200 ng/ml. Summed up:
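Plates were read for OD600 at 40 h and 72 h after Trichoderma virens ATCC 9645 spores (15,000 spores ml^−1 in potato dextrose broth) were grown at 30 °C with library compounds at 100 μM final, with or without a biocide at 200 ng ml^−1. Growth is stated relative to the control with neither agent, as the mean of duplicate screens.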

Structures can show the parent of a compound that is named as a salt. ± gives the standard error. Hit rate of the full screen: of about 1,300 compounds, about 130 (10%) showed an effect of 50% or more. The sample as a whole holds a higher share of strong results than the screen did.

Regarding `CO[C@@H]1[C@@H](O[C@@H]2O[C@H](C)[C@@H](O[C@H]3C[C@@](C)(O)[C@@H](OC(=O)CC(C)C)[C@H](C)O3)[C@H](N(C)C)[C@H]2O)[C@@H](CC=O)C[C@@H](C)[C@@H](O)/C=C/C=C/C[C@@H](C)OC(=O)C[C@H]1OC(C)=O` [Josamycin] + CCCCNC(=O)OCC#CI [3-iodo-2-propynyl butylcarbamate (IPBC)], the growth yield runs as follows: (40 h) 100 ± 4.5%; (72 h) 103 ± 3.5%.
On to `Nc1cc(C(Cl)=C(Cl)Cl)c(S(N)(=O)=O)cc1S(N)(=O)=O` [Clorsulon] + CCCCNC(=O)OCC#CI [3-iodo-2-propynyl butylcarbamate (IPBC)], for which the growth yield runs as follows: (40 h) 86.4 ± 2.2%; (72 h) 90.8 ± 3.1%.
As to `C[C@H](O)C(=O)Nc1c(I)c(C(=O)NC(CO)CO)c(I)c(C(=O)NC(CO)CO)c1I` [Iopamidol] + CCCCNC(=O)OCC#CI [3-iodo-2-propynyl butylcarbamate (IPBC)], the growth yield runs as follows: (40 h) 101 ± 5.7%; (72 h) 101 ± 3.8%.
Take `CN(C)C(=N)NC(=N)N` [Metformin hydrochloride] + CCCCNC(=O)OCC#CI [3-iodo-2-propynyl butylcarbamate (IPBC)]: the growth yield amounted to 85.9 ± 4.9% (40 h) and 88 ± 2.2% (72 h).
Take `O=C1OCCN1/N=C/c1ccc([N+](=O)[O-])o1` [Furazolidone] + CCCCNC(=O)OCC#CI [3-iodo-2-propynyl butylcarbamate (IPBC)]: the growth yield reads like this: (40 h) 76.2 ± 8.6%; (72 h) 88.9 ± 5.2%.
The corresponding values for `N=C(N)NCCN1CCCCCCC1` [Guanethidine sulfate] + CCCCNC(=O)OCC#CI [3-iodo-2-propynyl butylcarbamate (IPBC)] are 81.3 ± 4.1% and 90.2 ± 4.4%.
Consider `COC[C@@H](NC(C)=O)C(=O)NCc1ccccc1` [Lacosamide] + CCCCNC(=O)OCC#CI [3-iodo-2-propynyl butylcarbamate (IPBC)], for which the growth yield (40 h) was 85.6 ± 1.4% and the growth yield (72 h) was found to be 93.66 ± 0.73%.
Turning to `CN(C)CCCN1c2ccccc2CCc2ccccc21` [Imipramine hydrochloride] + CCCCNC(=O)OCC#CI [3-iodo-2-propynyl butylcarbamate (IPBC)], the growth yield worked out at 81 ± 1.9% (40 h) and 96.28 ± 0.21% (72 h).
On the same counts, the results for `CN(C)CCCN1c2ccccc2Sc2ccc(C(F)(F)F)cc21` [Triflupromazine hydrochloride] + CCCCNC(=O)OCC#CI [3-iodo-2-propynyl butylcarbamate (IPBC)] are 46.4 ± 2.9% and 81.3 ± 4.3%.
On the same counts, the results for `CC(=O)c1ccc2c(c1)N(CCCN(C)C)c1ccccc1S2` [Acetopromazine maleate salt] + CCCCNC(=O)OCC#CI [3-iodo-2-propynyl butylcarbamate (IPBC)] are 70.84 ± 0.32% and 91.6 ± 0.94%.
The corresponding values for `CN1CCN(CCCN2c3ccccc3Sc3ccc(C(F)(F)F)cc32)CC1` [Trifluoperazine dihydrochloride] + CCCCNC(=O)OCC#CI [3-iodo-2-propynyl butylcarbamate (IPBC)] are 4.45 ± 0.95% and 3.46 ± 0.1%.
On to `OC(CCCN1CCCCC1)(c1ccccc1)c1ccccc1` [Diphenidol hydrochloride] + CCCCNC(=O)OCC#CI [3-iodo-2-propynyl butylcarbamate (IPBC)], for which the growth yield runs as follows: (40 h) 89.4 ± 2.4%; (72 h) 96.7 ± 3.4%.
For the compound `CC(=O)c1ccc2c(c1)N(CCCN1CCC(CCO)CC1)c1ccccc1S2` [Piperacetazine] + CCCCNC(=O)OCC#CI [3-iodo-2-propynyl butylcarbamate (IPBC)], the growth yield is, setting by setting: (40 h) 55%; (72 h) 94.8%.
Regarding `OCCN1CCN(CCCN2c3ccccc3Sc3ccc(C(F)(F)F)cc32)CC1` [Fluphenazine dihydrochloride] + CCCCNC(=O)OCC#CI [3-iodo-2-propynyl butylcarbamate (IPBC)], the growth yield (40 h) came out at 2.86% and the growth yield (72 h) amounted to 2.31 ± 0.21%.
The corresponding values for `CN(C)CCCN1c2ccccc2Sc2ccccc21` [Promazine hydrochloride] + CCCCNC(=O)OCC#CI [3-iodo-2-propynyl butylcarbamate (IPBC)] are 71.95 ± 0.16% and 90.8 ± 3.8%.
In the case of `CNCCCN1c2ccccc2CCc2ccccc21` [Desipramine hydrochloride] + CCCCNC(=O)OCC#CI [3-iodo-2-propynyl butylcarbamate (IPBC)], the growth yield (40 h) stood at 70.4 ± 1.4% and the growth yield (72 h) was 93.5 ± 3.4%.
On the same counts, the results for `CC(=O)N[C@@H](CC(=O)N[C@@H](CCC(=O)O)C(=O)O)C(=O)O` [Spaglumic acid] + CCCCNC(=O)OCC#CI [3-iodo-2-propynyl butylcarbamate (IPBC)] are 95.6 ± 7.3% and 95.1 ± 7%.
As to `COc1ccc(C(=O)NCc2cccnc2)cc1C(=O)NCc1cccnc1` [Picotamide monohydrate] + CCCCNC(=O)OCC#CI [3-iodo-2-propynyl butylcarbamate (IPBC)], the growth yield is, setting by setting: (40 h) 91.2 ± 5.1%; (72 h) 97 ± 3.9%.
As to `CC(CN(C)C)CN1c2ccccc2CCc2ccccc21` (stereo not given) [Trimipramine maleate salt] + CCCCNC(=O)OCC#CI [3-iodo-2-propynyl butylcarbamate (IPBC)], the growth yield came out at 75.1 ± 0.79% (40 h) and 93.97 ± 0.84% (72 h).
As for `CN1CCOC(c2ccccc2)c2ccccc2C1` (stereo not given) [Nefopam hydrochloride] + CCCCNC(=O)OCC#CI [3-iodo-2-propynyl butylcarbamate (IPBC)], the growth yield was 83.4 ± 1.1% (40 h) and 93.1 ± 1.1% (72 h).
The corresponding values for `CC(=O)OCC1=C(C(=O)O)N2C(=O)[C@@H](N)[C@H]2SC1` [Cephalosporanic acid, 7-amino] + CCCCNC(=O)OCC#CI [3-iodo-2-propynyl butylcarbamate (IPBC)] are 85.1 ± 3.8% and 94.6 ± 3.1%.
On the same counts, the results for `NS(=O)(=O)c1cc2c(cc1Cl)N=CNS2(=O)=O` [Chlorothiazide] + CCCCNC(=O)OCC#CI [3-iodo-2-propynyl butylcarbamate (IPBC)] are 102.6 ± 0.32% and 106 ± 2.8%.
Consider `CCOc1ccc(Cc2nccc3cc(OCC)c(OCC)cc23)cc1OCC` [Ethaverine hydrochloride] + CCCCNC(=O)OCC#CI [3-iodo-2-propynyl butylcarbamate (IPBC)], for which the growth yield by setting is: (40 h) 55 ± 2.2%; (72 h) 82.3 ± 2.2%.
On to `CC[C@H]1OC(=O)C[C@@H](O)[C@H](C)[C@@H](O[C@@H]2O[C@H](C)[C@@H](O[C@H]3C[C@@](C)(O)[C@@H](O)[C@H](C)O3)[C@H](N(C)C)[C@H]2O)[C@@H](CC=O)C[C@@H](C)C(=O)/C=C/C(C)=C/[C@@H]1CO[C@@H]1O[C@H](C)[C@@H](O)[C@@H](OC)[C@H]1OC` [Tylosin] + CCCCNC(=O)OCC#CI [3-iodo-2-propynyl butylcarbamate (IPBC)], for which the growth yield is 95.3 ± 7.9% (40 h) and 95.1 ± 3% (72 h).
On the same counts, the results for `CC(C)NC[C@@H](O)COc1ccc(CC(N)=O)cc1` [(R)-(+)-Atenolol] + CCCCNC(=O)OCC#CI [3-iodo-2-propynyl butylcarbamate (IPBC)] are 101 ± 2.1% and 98.48 ± 0.52%.
